Compounds with a hit are over-represented: about 4.2% of the library has one in this group of screens.
RecA intein inh: Mtb RecA intein splicing inhibitors, primary screen, biochemical, fluorescence, HTS; cell-free RecA intein splicing; inhibition, % (concentration not given with the values); 290,000 compounds, 0.75% hits; AID 2221, 2009; in the data active = inhibition above about 30%; inconclusive = no clear call, values can overlap the other calls;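 note: 0% = vehicle wells and 100% = reference inhibitor control wells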
FBA Mtb inh: Mtb FBA enzyme inhibitors, primary screen, biochemical, fluorescence, strain H37Rv; purified M. tuberculosis FBA, fluorescence read-out; inhibition, % at 1 µM; 360,000 compounds, 2.3% hits; AID 588726, 2011; in the data active = inhibition above about 27%;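 note: 0% = vehicle and 100% = reference inhibitor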
Target sequence (P9WQA3 whole entry, looked up): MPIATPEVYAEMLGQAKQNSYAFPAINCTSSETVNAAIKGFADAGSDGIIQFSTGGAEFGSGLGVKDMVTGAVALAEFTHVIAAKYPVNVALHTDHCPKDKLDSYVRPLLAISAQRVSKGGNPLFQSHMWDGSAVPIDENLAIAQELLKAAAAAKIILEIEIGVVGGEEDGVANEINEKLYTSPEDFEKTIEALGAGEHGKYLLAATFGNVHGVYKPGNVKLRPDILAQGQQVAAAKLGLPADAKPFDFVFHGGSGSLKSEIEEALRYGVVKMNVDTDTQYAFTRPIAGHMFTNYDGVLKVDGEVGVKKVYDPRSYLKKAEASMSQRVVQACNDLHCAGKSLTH
Mtb betalactam: beta-lactam sensitization of Mtb H37Rv, H37Rv; M. tuberculosis H37Rv growth with meropenem, percent inhibition; inhibition, % at 25 µM; 330,000 compounds, 0.27% hits; call rule not given here;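 note: growth measured after seven days incubation then overnight dye step; 0% = bacteria only wells and 100% = bacteria with antibiotic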
CCHF vOTU inh: CCHFV vOTU protease inhibitors, primary screen, biochemical, Pep-AMC substrate, fluorescence. Crimean-Congo hemorrhagic fever virus L polyprotein viral ovarian tumor (vOTU) protease …. inhibition, % at 11.5 µM. 370,000 compounds, 0.55% hits. AID 651958, 2012; note: 0% = vehicle wells with enzyme and 100% = no enzyme wells
GDH-TPI counter-1: GDH-TPI coupling enzyme inhibitors, primary screen, artefact control for M. tuberculosis FBA inhibitor project, biochemical, absorbance, full deck. inhibition, % at 4.8 µM. GDH-TPI coupled enzyme counterscreen, NADH absorbance. 360,000 compounds, 1.2% hits. AID 588335, 2011;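 note: 0% = DMSO wells and 100% = wells lacking the enzyme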
Mtb FBA confirm: M. tuberculosis aldolase blockers, biochemical, fluorescence, strain H37Rv, confirmation; shares compounds with FBA Mtb inh; purified M. tuberculosis FBA, fluorescence read-out; inhibition, % at 1 µM; 5,600 compounds, 78% hits; in the data active = inhibition above about 27%;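 note: 0% = vehicle wells and 100% = reference inhibitor wells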
GDH-TPI counter-2: GDH-TPI coupling enzyme inhibitors, artefact control for M. tuberculosis FBA inhibitor project, biochemical, fluorescence, high throughput | shares compounds with FBA Mtb inh | 5,600 compounds, 81% hits | GDH-TPI coupled enzyme counterscreen | inhibition, % at 1 µM; in the data active = inhibition above about 10%
The depositor's hits bear a star. Cut-off read from the data, not from the text of the source, unless noted: active = inhibition above about 30%; inactive = the rest.

For O=C(COc1ccc2c3c(c(=O)oc2c1)CCCC3)NCCN1CCOCC1 the results were RecA intein inh -4, FBA Mtb inh 48*, Mtb betalactam -6, GDH-TPI counter-1 15, Mtb FBA confirm -1 and GDH-TPI counter-2 -2.
For CNCc1cc(Cl)cc(OC)c1OC(C)C the results were RecA intein inh 2, FBA Mtb inh 65*, CCHF vOTU inh 7, GDH-TPI counter-1 0, Mtb FBA confirm 79* and GDH-TPI counter-2 86*.
`COc1cc(CC(=O)Nc2ccc(N3CCOCC3)cc2)cc(OC)c1OC` gave RecA intein inh -5, FBA Mtb inh -4, Mtb betalactam 0, CCHF vOTU inh -19 and GDH-TPI counter-1 4.
For COC(=O)[C@]12C[C@H](CC(=O)N3CCN(C(=O)C4CC4)CC3)C(=O)N(CCC3=CCCCC3)C1=C[C@H](C(C)(C)C)O[C@@H]2C the results were CCHF vOTU inh 25.
`CCN(CC)c1c2c(nc3ncnn13)CCCC2` gave CCHF vOTU inh -1.
For CC1=C[C@@H]2c3cccc4[nH]cc(c34)C[C@H]2N(C)C1 the results were RecA intein inh 23, FBA Mtb inh 82*, Mtb betalactam -6, CCHF vOTU inh -4, GDH-TPI counter-1 1, Mtb FBA confirm 52* and GDH-TPI counter-2 49*.
Screening COc1ccc2[nH]c(C(=O)N(Cc3ccccn3)Cc3ccccn3)cc2c1 returned RecA intein inh 0, FBA Mtb inh 34*, Mtb betalactam -4, CCHF vOTU inh -25, GDH-TPI counter-1 9, Mtb FBA confirm 132* and GDH-TPI counter-2 113*.
Screening CCS(=O)(=O)Nc1ccc(C2=NN(S(=O)(=O)CC)C(c3cccs3)C2)cc1 (stereo not given) returned RecA intein inh -1, FBA Mtb inh 49*, Mtb betalactam -5, CCHF vOTU inh -6, GDH-TPI counter-1 15, Mtb FBA confirm 147* and GDH-TPI counter-2 130*.
`CC(NC(=O)c1ccco1)C1CCCO1` (stereo not given) gave RecA intein inh -1, FBA Mtb inh 1, Mtb betalactam -5, CCHF vOTU inh -14 and GDH-TPI counter-1 6.
Screening COC(=O)[C@]12C[C@H](CC(=O)NCC3CCCCC3)C(=O)N(Cc3ccc4c(c3)OCO4)C1=C[C@H](COCc1ccccc1)O[C@@H]2C returned CCHF vOTU inh 21.
COC(=O)C[C@@H]1CC[C@@H]2[C@@H](COc3ccc(NC(=O)Nc4ccccc4)cc3C(=O)N2C)O1 was read as CCHF vOTU inh -3.
`Cc1cc(=O)oc2cc(OCC(=O)N3CCCC3)c(Cl)cc12` gave FBA Mtb inh 31*, Mtb betalactam -8, CCHF vOTU inh -60, GDH-TPI counter-1 0, Mtb FBA confirm 13 and GDH-TPI counter-2 24*.
`CCOC(=O)c1cnn2c(N)c(C#N)cnc12` gave RecA intein inh -4, FBA Mtb inh 29*, Mtb betalactam 3, CCHF vOTU inh -15, GDH-TPI counter-1 26, Mtb FBA confirm 51* and GDH-TPI counter-2 37*.
`COc1ccc(Cn2ccc3ccc(-c4ccc5ccn(C(=O)c6ccccc6OC)c5c4)cc32)cc1` gave CCHF vOTU inh 9.
COc1ccc(OC)c(NC(=O)COC(=O)CC2CCCCC2)c1 was read as FBA Mtb inh -1, Mtb betalactam -2, CCHF vOTU inh 15 and GDH-TPI counter-1 6.
For COC(=O)/C(=C1/Oc2ccc(C(C)(C)C)cc2S1)C(F)(F)F the results were FBA Mtb inh 2, Mtb betalactam 0, CCHF vOTU inh -7 and GDH-TPI counter-1 4.
For COc1ccc(C(=O)NC(C)c2ccccc2)cc1Br (stereo not given) the results were RecA intein inh 3, FBA Mtb inh -2, Mtb betalactam 5, CCHF vOTU inh 8 and GDH-TPI counter-1 0.
O=C(NCC1CCCO1)C1c2ccccc2C(=O)N1C1CCCCCC1 (stereo not given) was read as RecA intein inh 0, FBA Mtb inh 41*, Mtb betalactam -3, GDH-TPI counter-1 -12, Mtb FBA confirm 112* and GDH-TPI counter-2 97*.
`O=C(CSc1nnc(-c2ccncc2)n1-c1ccc(Br)cc1)c1ccccc1` gave CCHF vOTU inh 1.
Cc1c(NC(=O)C(=O)/C=C(/O)c2ccccc2)c(=O)n(-c2ccccc2)n1C was read as RecA intein inh -3, FBA Mtb inh 1, Mtb betalactam 2, CCHF vOTU inh -8 and GDH-TPI counter-1 1.
For COc1ccc2oc(C(F)(F)C(F)F)cc(=O)c2c1 the results were RecA intein inh 3, FBA Mtb inh 43*, Mtb betalactam -8, CCHF vOTU inh -7, GDH-TPI counter-1 14, Mtb FBA confirm 75* and GDH-TPI counter-2 52*.
Oc1ccc(Cl)cc1C=Nc1ccccc1Br was read as RecA intein inh -2, FBA Mtb inh -1, Mtb betalactam -3, CCHF vOTU inh -3 and GDH-TPI counter-1 -6.
COc1ccc(S(=O)(=O)NCCc2cn3nc(C)c(C)nc3n2)cc1 was read as RecA intein inh -127, FBA Mtb inh 59*, Mtb betalactam -5, CCHF vOTU inh -64, GDH-TPI counter-1 1, Mtb FBA confirm -4 and GDH-TPI counter-2 -3.
CCn1c(/C=N/n2cnnc2)nc2ccccc21 was read as RecA intein inh 1, FBA Mtb inh 28*, Mtb betalactam 7, CCHF vOTU inh -38, GDH-TPI counter-1 47*, Mtb FBA confirm 116* and GDH-TPI counter-2 83*.
COC(=O)[C@]12C[C@H](CC(=O)N3CCCC3)C(=O)N(Cc3cccc4ccccc34)C1=C[C@H](C(C)C)O[C@@H]2C1CC1 was read as CCHF vOTU inh 5.
Cc1cc(O)c(C=Nc2ccc(N3CCOCC3)cc2)c(C)c1Cl was read as RecA intein inh -6, FBA Mtb inh -2, Mtb betalactam -3, CCHF vOTU inh -11 and GDH-TPI counter-1 14.
COC(=O)c1cc(-c2ccc(C)cc2)c(=O)n2c1CCC2 was read as CCHF vOTU inh 0.
CCOC(=O)N1CCC(NC(=O)c2ccc3c(c2)N(Cc2ccccc2)CCS3)CC1 was read as RecA intein inh -3, FBA Mtb inh 28*, Mtb betalactam 4, CCHF vOTU inh -12, GDH-TPI counter-1 0, Mtb FBA confirm 65* and GDH-TPI counter-2 62*.
Screening C#CCNC(=O)C[C@H]1C[C@@]2(C(=O)OC)C(=C[C@H](C3CCCC3)O[C@@H]2C)N(Cc2ccco2)C1=O returned CCHF vOTU inh 6.

Assay outcomes from PubChem.
